Experimental findings from PubChem BioAssay are described below.

One test deals with Albumin (Bos taurus) (UniProt P02769). The experiment in a line: bovine serum albumin binders on microarray, profiling panel, artefact control for SMM control protein annotation, biochemical, small-molecule microarray, Alexa647 label, 635/667 nm fluorescence (AID 1118).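 Note: score merges 667 nm emission intensity and signal-to-noise per printed compound spot.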 To be noted: BSA-A647 binding, fluorescence 635 nm, higher = more signal.
Test [1] in a line: small-molecule microarray binders of probe aXIP, primary screen, biochemical, NeuroSMM set, 635/667 nm fluorescence (AID 1119).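 Note: probe is the protein aXip251-270 applied at 1 µg/mL to compound-printed slides; binding of probe to printed compounds measured as 667 nm fluorescence plus signal to noise.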 To be noted: higher = more signal, called active from +8 up or from −8 down.
Test [2] can be described thus: small-molecule binders of probe aNOTCH3, primary screen, biochemical, small-molecule microarray, 635/667 nm fluorescence (AID 1120).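 Note: probe is a biotin-tagged antibody raised against NOTCH3 rather than NOTCH3 protein; score merges spot fluorescence near 667 nm with spot signal to noise.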 To be noted: higher = more signal.
A short description of test [3]: small-molecule binders of probe aNOTCH2, primary screen, biochemical, small-molecule microarray, 635/667 nm fluorescence (AID 1121).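 Note: score merges feature fluorescence read at 667 nm with its signal to noise.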 To be noted: higher = more signal.
In test [4] the target is Carbonic anhydrase 2 (Homo sapiens) (UniProt P00918). The experiment in a line: CAII small-molecule binders, profiling panel, biochemical, small-molecule microarray, Alexa647-labelled CAII (AID 1122). To be noted: CAII-A647 binding fluorescence, higher = more signal.
Test [5] in a line: COS7 lysate on small-molecule microarray, probe aHis, 635 nm (AID 1123).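 Note: z-score combines 667nm fluorescence intensity with signal-to-noise per printed compound spot.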 To be noted: COS7 cell lysate, fluorescence, higher = more signal.
Test [6] can be described thus: compound binding in COS7 lysate, probe aLAP1, primary screen, cell lysate, small-molecule microarray (AID 1124).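 Note: lysate comes from COS7 cells expressing LAP1 and is applied at 0.3 µg/mL; score merges spot fluorescence near 667 nm with signal-to-noise over triplicate slides.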 To be noted: probe aLAP1, fluorescence, higher = more signal.
The test system of the next test is Sam68 (KHDRBS1). The experiment in a line: Sam68 small-molecule binders, primary screen, biochemical, small-molecule microarray, 635 nm fluorescence (AID 1125).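 Note: score merges 667 nm channel intensity with signal to noise over triplicate slides.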 To be noted: small-molecule microarray binding, higher = more signal.
Test [7] has as its system Chordin-like protein 2 (CHRDL2). Briefly: CHRDL2 small-molecule binders, primary screen, biochemical, small-molecule microarray, 635 nm fluorescence (AID 1126).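 Note: printed compound slides probed with Chrdl2 protein at 4 µg/mL for 1 h at 4 C; score merges 667 nm emission intensity with signal to noise over three replicate slides.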 To be noted: small-molecule microarray binding, fluorescence 635 nm; higher = more signal.
The target in test [8] is Concanavalin-A (Canavalia ensiformis) (UniProt P02866). Briefly: ConA small-molecule binders, primary screen, artefact control for SMM control protein annotation, biochemical, small-molecule microarray, Alexa647 label, 635 nm (AID 1127).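 Note: z combines 667 nm emission intensity with signal-to-noise across three replicate slides.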 To be noted: ConA-A647 binding fluorescence, higher = more signal.
A short description of test [9]: anti-His antibody binders, primary screen, artefact control for SMM control protein annotation, biochemical, small-molecule microarray, 635 nm fluorescence (AID 1128).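 Note: score merges feature fluorescence with signal-to-noise for each printed compound spot.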 To be noted: anti-His Alexa647 antibody binding, higher = more signal.
In test [10] the test system is Human papillomavirus type 1a E7 protein (residues 1-88). The experiment in a line: HPV1a E7 small-molecule binders, primary screen, biochemical, small-molecule microarray, residues 1-88, 635 nm (AID 1129). To be noted: small-molecule microarray binding, fluorescence 635 nm; higher = more signal.
Test [11] addresses Focal adhesion kinase 1 (Homo sapiens) (UniProt Q05397). Briefly: small-molecule microarray binders of FAK, primary screen, biochemical, 635/667 nm fluorescence, BSA, DTT (AID 1130).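 Note: composite of spot emission at 667 nm and signal to noise over triplicate slides.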 To be noted: PTK2 binding, 635 nm fluorescence, higher = more signal.
For test [12], the system named is Fibrinogen (Alexa647-labelled). Briefly: fibrinogen binders on compound microarrays, profiling panel, artefact control for SMM control-protein annotation, biochemical, small-molecule microarray, 635/667 nm fluorescence (AID 1131).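 Note: z-score merges 667 nm fluorescence with per-spot signal-to-noise over triplicate slides.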 To be noted: fibrinogen-A647 binding fluorescence, higher = more signal.
Test [13] deals with Follistatin (Homo sapiens) (UniProt P19883). The experiment in a line: follistatin binders on small-molecule microarrays, primary screen, biochemical, small-molecule microarray, 635/667 nm fluorescence (AID 1132). To be noted: FST binding, 635 nm fluorescence, higher = more signal.
Test [14] deals with Fibroblast growth factor 2 (Homo sapiens) (UniProt P09038). The experiment in a line: FGF2 binders on small-molecule microarrays, primary screen, biochemical, small-molecule microarray, 635/667 nm fluorescence (AID 1133). To be noted: small-molecule microarray binding, FGF2, fluorescence 635/667; higher = more signal.
Test [15] is described as follows: mitochondrial membrane potential change in A549 cells, profiling panel, cell-based, JC-1 fluorescence, basal, 24 h, 100 nL (AID 1138).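 Note: A549 lung adenocarcinoma cells under basal conditions with no added stimulus; test concentration not given here.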 To be noted: higher = more signal.
A further test deals with Lefty1. The experiment in a line: Lefty1 binders on small-molecule microarrays, primary screen, biochemical, small-molecule microarray, 635/667 nm fluorescence (AID 1139). To be noted: small-molecule microarray binding, fluorescence 635/667; higher = more signal.
In test [16] the test system is wheat germ agglutinin (Triticum aestivum), Alexa647-labelled. The experiment in a line: wheat germ agglutinin binders on compound microarrays, profiling panel, artefact control for SMM control-protein annotation, biochemical, small-molecule microarray, 635/667 nm fluorescence (AID 1140).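 Note: score merges 667 nm feature emission with signal to noise over triplicate slides.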 To be noted: WGA-A647 binding, 635 nm fluorescence, higher = more signal.
Test [17] deals with Luciferin 4-monooxygenase (Photinus pyralis) (UniProt P08659). Briefly: firefly luciferase enzyme inhibitors, primary screen, biochemical, luminescence, purified enzyme, 2006 set (AID 1141).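 Note: cell-free assay with purified firefly luciferase at 100 ng per well in PBS; test concentration not given here.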 To be noted: SteadyGlo luminescence, 30 min, higher = more signal, called active from +8 up or from −8 down.

Calls of active or inactive are those of the source.

Sequence of Fibroblast growth factor 2 (Homo sapiens) (P09038 whole entry, looked up): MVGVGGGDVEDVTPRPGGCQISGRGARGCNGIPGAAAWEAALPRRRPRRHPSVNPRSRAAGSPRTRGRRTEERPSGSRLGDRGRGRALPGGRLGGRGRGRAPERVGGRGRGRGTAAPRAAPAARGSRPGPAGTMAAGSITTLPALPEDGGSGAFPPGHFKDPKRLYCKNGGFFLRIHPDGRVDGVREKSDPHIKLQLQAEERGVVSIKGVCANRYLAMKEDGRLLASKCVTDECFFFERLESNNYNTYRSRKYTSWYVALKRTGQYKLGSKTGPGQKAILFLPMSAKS
Sequence of Follistatin (Homo sapiens) (P19883 whole entry, looked up): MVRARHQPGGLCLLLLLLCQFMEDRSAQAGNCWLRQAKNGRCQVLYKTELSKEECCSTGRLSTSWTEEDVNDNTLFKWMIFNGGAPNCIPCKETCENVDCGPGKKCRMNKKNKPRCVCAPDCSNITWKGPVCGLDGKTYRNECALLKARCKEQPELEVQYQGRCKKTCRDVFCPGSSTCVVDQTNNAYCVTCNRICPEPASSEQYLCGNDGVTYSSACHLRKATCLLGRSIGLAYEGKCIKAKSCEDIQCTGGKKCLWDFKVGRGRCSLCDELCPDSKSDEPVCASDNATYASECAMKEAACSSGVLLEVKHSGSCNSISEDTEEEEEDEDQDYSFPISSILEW
Sequence of Focal adhesion kinase 1 (Homo sapiens) (Q05397 whole entry, looked up): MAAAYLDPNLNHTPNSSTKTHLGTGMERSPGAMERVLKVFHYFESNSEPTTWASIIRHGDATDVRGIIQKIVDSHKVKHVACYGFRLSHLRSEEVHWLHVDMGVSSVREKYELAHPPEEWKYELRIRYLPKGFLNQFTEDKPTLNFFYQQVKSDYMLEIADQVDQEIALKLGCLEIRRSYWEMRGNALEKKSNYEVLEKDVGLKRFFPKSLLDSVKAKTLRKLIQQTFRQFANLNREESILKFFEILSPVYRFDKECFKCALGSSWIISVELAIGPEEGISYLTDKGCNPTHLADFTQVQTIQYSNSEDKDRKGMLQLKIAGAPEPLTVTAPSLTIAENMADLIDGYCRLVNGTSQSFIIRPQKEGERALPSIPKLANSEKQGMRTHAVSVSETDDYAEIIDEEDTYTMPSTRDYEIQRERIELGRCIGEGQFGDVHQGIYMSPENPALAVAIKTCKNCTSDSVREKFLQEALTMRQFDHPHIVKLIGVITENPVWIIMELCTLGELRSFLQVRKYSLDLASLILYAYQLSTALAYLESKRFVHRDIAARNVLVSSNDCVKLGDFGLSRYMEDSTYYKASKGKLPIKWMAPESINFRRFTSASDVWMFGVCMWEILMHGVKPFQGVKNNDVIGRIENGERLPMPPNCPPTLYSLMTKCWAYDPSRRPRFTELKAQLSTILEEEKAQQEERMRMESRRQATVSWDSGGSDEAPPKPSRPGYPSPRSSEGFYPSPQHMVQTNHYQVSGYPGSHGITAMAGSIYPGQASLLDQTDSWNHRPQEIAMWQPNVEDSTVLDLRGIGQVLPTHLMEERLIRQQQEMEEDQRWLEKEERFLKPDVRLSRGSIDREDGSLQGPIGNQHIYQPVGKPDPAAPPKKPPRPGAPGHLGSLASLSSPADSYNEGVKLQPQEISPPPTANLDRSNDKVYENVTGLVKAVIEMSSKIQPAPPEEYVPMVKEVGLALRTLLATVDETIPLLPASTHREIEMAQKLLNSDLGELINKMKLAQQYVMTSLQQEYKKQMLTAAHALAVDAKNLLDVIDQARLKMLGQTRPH
Sequence of Concanavalin-A (Canavalia ensiformis) (P02866 whole entry, looked up): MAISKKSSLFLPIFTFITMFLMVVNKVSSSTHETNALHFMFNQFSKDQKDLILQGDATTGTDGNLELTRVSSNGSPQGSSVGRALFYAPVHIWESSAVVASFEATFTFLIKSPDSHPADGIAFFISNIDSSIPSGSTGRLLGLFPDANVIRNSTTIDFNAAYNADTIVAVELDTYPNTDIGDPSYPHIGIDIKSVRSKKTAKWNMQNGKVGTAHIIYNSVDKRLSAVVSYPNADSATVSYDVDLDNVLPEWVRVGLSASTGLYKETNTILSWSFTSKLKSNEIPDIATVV
Sequence of Luciferin 4-monooxygenase (Photinus pyralis) (P08659 whole entry, looked up): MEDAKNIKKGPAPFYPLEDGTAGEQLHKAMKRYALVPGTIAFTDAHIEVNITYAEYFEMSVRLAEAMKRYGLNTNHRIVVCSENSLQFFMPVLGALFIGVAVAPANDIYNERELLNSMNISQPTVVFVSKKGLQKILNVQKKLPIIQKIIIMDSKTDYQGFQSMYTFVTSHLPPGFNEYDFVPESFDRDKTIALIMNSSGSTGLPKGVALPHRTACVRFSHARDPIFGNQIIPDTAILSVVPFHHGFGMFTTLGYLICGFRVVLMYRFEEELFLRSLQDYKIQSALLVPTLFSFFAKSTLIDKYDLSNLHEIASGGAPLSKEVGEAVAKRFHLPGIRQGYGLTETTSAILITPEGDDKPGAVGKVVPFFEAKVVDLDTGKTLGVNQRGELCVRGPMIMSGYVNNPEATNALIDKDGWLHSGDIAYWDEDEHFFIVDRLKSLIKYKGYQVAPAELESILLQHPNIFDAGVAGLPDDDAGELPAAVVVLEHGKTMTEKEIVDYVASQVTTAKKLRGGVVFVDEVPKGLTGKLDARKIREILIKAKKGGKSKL
Sequence of Albumin (Bos taurus) (P02769 whole entry, looked up): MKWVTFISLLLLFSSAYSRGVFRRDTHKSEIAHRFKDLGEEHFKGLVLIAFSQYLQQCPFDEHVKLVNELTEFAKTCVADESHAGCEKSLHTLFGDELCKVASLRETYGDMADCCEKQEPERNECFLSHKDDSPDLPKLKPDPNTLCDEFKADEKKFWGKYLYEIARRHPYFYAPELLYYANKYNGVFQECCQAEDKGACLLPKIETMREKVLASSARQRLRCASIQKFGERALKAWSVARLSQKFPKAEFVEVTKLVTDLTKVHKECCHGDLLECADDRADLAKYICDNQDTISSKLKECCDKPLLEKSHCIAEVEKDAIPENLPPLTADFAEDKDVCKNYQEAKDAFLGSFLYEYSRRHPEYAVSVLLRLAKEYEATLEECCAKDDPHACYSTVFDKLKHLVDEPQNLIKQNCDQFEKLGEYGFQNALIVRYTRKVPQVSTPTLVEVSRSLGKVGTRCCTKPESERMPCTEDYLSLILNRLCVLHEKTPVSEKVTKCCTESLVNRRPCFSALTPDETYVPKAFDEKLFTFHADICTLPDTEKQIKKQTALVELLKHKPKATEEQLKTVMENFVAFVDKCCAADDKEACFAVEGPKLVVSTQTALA

Turning to `O=C(NCC(F)(F)F)[C@@H]1c2ccccc2C(=O)N(Cc2cc(F)cc(C(F)(F)F)c2)[C@H]1c1ccc(CO)cc1`, the composite z-score with Albumin (Bos taurus) was -0.463; in test [2], -0.355; in [3] it was -0.0644; in test [4], 0.295; in [5], 0.837; in test [6] it was -0.0879. For the same compound, the composite z-score in the test with Sam68 (KHDRBS1) was -0.639; in test [7] it was -1.11; in [8], -0.236; in test [9], 0.44; in test [10] it was -0.178; in test [11], -0.385. Moreover, the composite z-score in test [12] is -0.78; in [13], -0.682; in test [14], -0.843; with Lefty1, -1.24; in test [16], -0.948. In addition, in test [1], the composite Z-score was 0.57 (inactive). Also, the values for the z-score in test [15] and in test [17] were -1.37 and 1.08 (inactive), respectively.

On to `C=C(/C(=C/C[C@H](OC(C)=O)c1cccc(OCCO)c1)c1cnc2ccccc2c1)C(C)C`, for which the composite z-score is 0.195 with Albumin (Bos taurus); 0.0701 in [2]; -0.0859 in [3]; 0.547 in test [4]; 0.276 in test [5]; -0.313 in test [6]. Moreover, the composite z-score was 0.615 with Sam68 (KHDRBS1); 1.05 in [7]; 0.689 in test [8]; -0.373 in [9]; 0.68 in test [10]; 0.151 in test [11]. The composite z-score in test [12] is -0.325; in [13], 1.36; in test [14], 0.429; in the test with Lefty1, 1.08; in test [16], 0.961. Besides, the composite Z-score in [1] was 0.896 (inactive). Besides, the z-score in test [15] is 1.61; in test [17] it was -1.19 (inactive).

On to `O=C1C2C=CC(C(O)c3ccc(F)cc3)N(n3cnnc3)C2C(=O)N1Cc1ccccc1` (stereo not given), for which the composite z-score with Albumin (Bos taurus) was -0.224; in [2], 0.0065; in test [3] it was -0.14; in [4], 0.561; in [5] it was 0.747; in test [6], -0.138. Further, the composite z-score is -0.256 with Sam68 (KHDRBS1); -0.62 in test [7]; -0.129 in [8]; -0.782 in test [9]; -0.657 in test [10]; -0.284 in test [11]. The composite z-score in test [12] is -0.48; in test [13], -0.524; in test [14], -0.529; in the test with Lefty1 it was -0.881; in test [16], -0.271. Besides, in [1], the composite Z-score is 0.878 (inactive). In addition, the z-score in test [15] is -1.3; in [17], 1.24 (inactive).

Regarding `COc1ccc([Si](C)(C)[C@@H]2[C@@H](CC(=O)N(CCO)Cc3ccccc3)O[C@]3(C(=O)N(Cc4cccc(N5C(=O)c6cccc7cccc5c67)c4)c4ccccc43)[C@H]2C)cc1`, the composite z-score with Albumin (Bos taurus) is -0.0059; in test [2], -0.124; in test [3], -0.203; in test [4], -0.199; in test [5], 0.135; in test [6], 0.0553. Also, the composite z-score was 0.0019 in the test with Sam68 (KHDRBS1); 0.432 in test [7]; 1.04 in [8]; 0.63 in test [9]; -0.46 in test [10]; 0.994 in test [11]. The composite z-score in [12] turned out to be 0.725; in [13], 1.1; in test [14] it was 1.72; in the test with Lefty1, 0.972; in test [16] it was 0.369. In [1], the composite Z-score is 0.363 (inactive). The z-score in test [15] was -0.538; in test [17], 0.187 (inactive).

Consider `CCCCCCCCCCC(O)C1C=CC2C(=O)N(C)C(=O)C2N1Nc1ccc([N+](=O)[O-])cc1[N+](=O)[O-]` (stereo not given), for which the composite z-score was found to be 0.884 with Albumin (Bos taurus); 0.0668 in test [2]; 0.0807 in test [3]; 0.589 in test [4]; 2.32 in test [5]; 0.141 in test [6]. Moreover, the composite z-score in the test with Sam68 (KHDRBS1) was 1.11; in test [7], -0.0731; in test [8], 1.14; in test [9] it was 1.38; in [10], 1.21; in [11], 0.851. Further, the composite z-score in test [12] is 0.949; in [13], 0.0686; in test [14], -0.597; in the test with Lefty1, -0.524; in test [16] it was 1. Besides, the composite Z-score in test [1] was 0.423 (inactive). In addition, the z-score in test [15] was 1.68; in test [17] it was 0.581 (inactive).

Consider `C=C[C@@H](COC(C)=O)N(C(=O)OC(C)(C)C)S(=O)(=O)c1ccc(Br)cc1`, for which the composite z-score with Albumin (Bos taurus) is 0.321; in [2], 0.0494; in test [3], -0.0401; in test [4], 0.646; in test [5] it was 0.155; in [6], -0.101. Also, the composite z-score with Sam68 (KHDRBS1) came to 0.827; in test [7] it was 1.4; in test [8], 1.12; in test [9], 1.5; in test [10], 0.966; in test [11] it was 0.233. Moreover, the composite z-score in [12] amounted to 0.741; in test [13], 1.53; in test [14], 1.89; in the test with Lefty1 it was 1.65; in test [16], 1.1. In [1], the composite Z-score was 0.388 (inactive). In addition, the z-score is 0.307 in test [15] and -0.149 (inactive) in test [17].
